Compound activity deposited in PubChem BioAssay by National Center for Advancing Translational Sciences (NCATS).
This excerpt belongs to a sample that is enriched for hits.
Giardia FBPA inh – blocks Giardia fructose-bisphosphate aldolase activity. purified Giardia FBPA. AID 2451. A8B2U2. Potency, µM (top dose mostly 59.6 µM), for the others: top-dose activity, negative = inhibition, actives largely listed as inhibitors. 290,000 tested, 0.71% active; also: potency is read from the fitted curve at half-maximal effect; % is scaled to controls: 0 for no effect and ±100 for the full control effect; nearly all actives have a fitted effect of over 55% in size
Target sequence (A8B2U2 whole entry, looked up): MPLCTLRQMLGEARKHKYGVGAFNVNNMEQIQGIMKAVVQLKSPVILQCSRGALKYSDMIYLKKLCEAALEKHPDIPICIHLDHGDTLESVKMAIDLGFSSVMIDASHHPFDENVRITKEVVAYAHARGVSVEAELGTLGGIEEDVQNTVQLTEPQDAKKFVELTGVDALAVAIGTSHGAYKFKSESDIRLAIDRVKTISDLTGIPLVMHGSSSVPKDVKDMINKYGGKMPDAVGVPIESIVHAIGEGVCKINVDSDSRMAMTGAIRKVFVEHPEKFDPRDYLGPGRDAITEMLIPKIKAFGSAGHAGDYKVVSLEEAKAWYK
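Giardia FBPA (40 nM reagent) was preincubated 10 min at RT with compound (up to 57.5 uM final), then substrate plus GAPDH/TPI/NAD/arsenate coupling system with diaphorase/resazurin was added; resorufin fluorescence (525/598 nm) was read after 20 min.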
Shiga toxin inh – blocks Shiga toxin action in Vero cells. Vero cells, Shiga toxin protein synthesis inhibition reporter. inhibition, % at 38.7 µM. 290,000 tested, 9.2% active; in the data active = inhibition mostly above about 28%, no sharp cut-off; inactive = mostly below about 43%; also: 0% is about no effect
RE007 growth inh – less growth of the S. pombe RE007 Vpr strain; S. pombe RE007 Vpr strain, BacTiter-Glo ATP luminescence, 24 h; Potency, µM (highest dose often 92.2 µM), for the others: at the top dose activity change, negative = less growth, hits mostly inhibitors; 360,000 tested, 0.21% active; AID 651644; active = well fitted falling curve with a large enough effect; inconclusive = small, poorly fitted or top-dose-only effect; inactive = no such curve, though single readings can be large or run the other way; also: potency is read from the fitted curve at half-maximal effect; % is scaled to controls: 0 for no effect and ±100 for the full control effect; nearly all actives have a fitted effect of over 50% in size
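Fission yeast RE007 carrying one integrated HIV-1 vpr copy, seeded at OD 0.01 in PMG+AL medium with 23 nL pinned compound. Grown 24 h at 30 degrees; viability read by BacTiter-Glo luminescence after 5 min.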
Tb PYK inh – T. brucei pyruvate kinase inhibition; TbPYK enzyme, Kinase-Glo Plus ATP luminescence, 45 min; Potency, µM (doses to about 76.8 µM), for inactives: top-dose activity, negative = inhibition, most hits filed as inhibitors; 410,000 tested, 0.12% active; AID 624173; Q57TT1; also: potency is read from the fitted curve at half-maximal effect; % is scaled to controls: 0 for no effect and ±100 for the full control effect; nearly all actives have a fitted effect of over 50% in size
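T. brucei PYK with substrate was exposed to pin-transferred compounds across a concentration series, then started with 130 uM ADP (final). After 45 min at room temperature, Kinase-Glo Plus luminescence was read, normalized and curve-fitted.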
CHX counter – counter-screen hit for Shiga toxin inhibitors, cycloheximide; max response, %; 300,000 tested, 12% active; cell reporter, cycloheximide protein synthesis inhibition counterscreen; in the data active = max response mostly above about 13%, no sharp cut-off; inactive = mostly below about 14%; also: read at 38.3 µM for the half of the compounds with a filed dose; 0% is about no effect
LmPK inhibitor – inhibitors of Leishmania mexicana pyruvate kinase. Q27686. purified LmPK, Kinase-Glo ATP luminescence, 1 h. Potency, µM (series often up to 57.5 µM), inactives show top-dose activity change, negative = inhibition, usual class: inhibitors. 290,000 tested, 0.37% active; also: potency is read from the fitted curve at half-maximal effect; % is scaled to controls: 0 for no effect and ±100 for the full control effect
Target sequence (Q27686 whole entry, looked up): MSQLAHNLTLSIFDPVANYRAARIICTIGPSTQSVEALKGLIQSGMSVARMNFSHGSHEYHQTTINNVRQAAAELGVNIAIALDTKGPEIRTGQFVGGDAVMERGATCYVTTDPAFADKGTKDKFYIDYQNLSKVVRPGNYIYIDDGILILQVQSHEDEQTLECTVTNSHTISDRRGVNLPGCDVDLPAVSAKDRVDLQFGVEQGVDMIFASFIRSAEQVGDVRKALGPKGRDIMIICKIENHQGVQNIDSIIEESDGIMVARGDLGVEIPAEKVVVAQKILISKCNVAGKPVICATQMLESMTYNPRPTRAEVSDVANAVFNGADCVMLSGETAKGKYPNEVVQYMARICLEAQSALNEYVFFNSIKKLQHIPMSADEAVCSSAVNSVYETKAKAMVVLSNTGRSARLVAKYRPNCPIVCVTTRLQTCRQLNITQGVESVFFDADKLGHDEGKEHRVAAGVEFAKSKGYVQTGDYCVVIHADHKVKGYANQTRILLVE
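In 50 mM imidazole pH 7.2 with 7 mM MgCl2, LmPK (0.1 nM) turned over PEP (0.5 mM) and ADP (0.1 mM) for 1 h at room temperature. Luciferase read-out of ATP.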
The depositor's hits bear a star; ? = inconclusive; / = no result shown; [ ] = another dose, or the depositor's remark. Unless noted, calls follow the shape of the dose curve; as a rule, active = well fitted curve in the direction sought with a large enough effect; inconclusive = small, poorly fitted or top-dose-only effect, or another doubt; inactive = no such curve, though single readings can be large; an effect the other way counts as inactive or inconclusive.

SMILES | Giardia FBPA inh | Shiga toxin inh | RE007 growth inh | Tb PYK inh | CHX counter | LmPK inhibitor
O=C(NCCCl)Nc1cccnc1Cl | 3.3% | 12.6 | 5.6% | -3.8% | 12.1* | -3.3%
C=Cc1cc(F)c(S(=O)(=O)N2CCN(S(=O)(=O)c3ccc4c(c3)OCCO4)CC2)cc1F | / | -12.9 | / | / | -9.6 | /
NC(=O)COC(=O)c1c2c(nc3ccccc13)CCCCC2 | 3.5% | -22.8 | 3.2% | -2.2% | 6.8 | -6.4%
COc1ccc(-c2nc(CS(=O)(=O)CC(=O)NCCCN3CCN(C)CC3)c(C)o2)cc1 | -20.9% | -8.0 | -5.7% | -5.4% | 3.7 | -4.4%
CSc1ccc(Cn2c(C)c(C(=O)NCc3ccc4c(c3)OCO4)sc2=O)cc1 | / | / | 7.6%[18.4 µM] | -10.3% | / | /
COc1cc(OC)cc(C(=O)N2CCN(c3ccc(N4CCOCC4)nn3)CC2)c1 | / | / | -21.4% | 2.9% | / | /
Cn1c(=O)oc2cc(S(=O)(=O)Nc3ccc4c(c3)OCO4)ccc21 | -17.2% | 24.8 | -2.8% | -3.2% | 13.8* | 2.9%
Cc1ccc(SCC(c2ccccc2)N2CCN(C)CCC2=O)cc1 (configuration not stated) | 4.2% | 52.4* | / | / | 31.1* | /
O=C(COc1ccc(Cl)cc1)NNC(=O)c1ccccn1 | ? | -5.4 | -22.4% | -4.3% | 1.3 | -2.2%
C/C(=N\NC(=O)c1ccco1)c1ccc(-c2ccccc2)cc1 | 7.9% | 107.9* | -19.0% | -1.5% | 23.4* | -2.0%
COc1ccc(CC(=O)Nc2cc(-c3nc4cccnc4s3)ccc2C)cc1 | / | / | / | -1.8% | / | /
COc1ccc(CNCC2COc3ccccc3O2)cc1 (configuration not stated) | -29.0% | 27.5 | -12.6% | 1.9% | 21.7* | 0.8%
COc1ccc(C2CC(c3cccs3)=Nc3ccccc3S2)cc1 (configuration not stated) | -3.5% | 82.8* | 14.1% | -1.6% | 61.4* | 2.0%
CN(C)S(=O)(=O)c1ccc(C(=O)NCCOc2ccc(F)cc2)cc1 | 4.2% | 84.1* | 30.2% | -2.1% | 42.2* | 2.0%
CC1=C(C(=O)N(C)C)CC(CC(=O)NCCCCc2ccccc2)C(=O)N1Cc1ccc(C(C)(C)C)cc1 (configuration not stated) | / | / | -3.1% | -14.4% | / | /
CCC1CCC(C(=O)NC(C(=O)Nc2cccc(OC)c2)C(C)C)CC1 (configuration not stated) | / | / | / | -1.5% | / | /
Cc1ccc(C(=O)CSc2nnc(N)s2)c(C)c1 | -0.7% | 78.1* | -0.9% | -6.3% | 37.7* | -4.9%
Cc1ccc(C)c(OCCCC(=O)NC2CCCCC2)c1 | -6.4% | / | -20.4% | -17.0% | -1.1 | -1.7%
Cc1ccc2c(c1)Cc1nc3ccccc3nc1-2 | -23.7% | 52.2 | ? | ? | 2.6 | 17.8µM*
CC1(C)CC(=O)c2cnc(N3CCc4ccccc43)nc2C1 | 0.1% | 88.2* | 3.3% | -5.2% | 50.6* | -5.6%
Cc1ccc(S(=O)(=O)NNC(=O)c2sc(=S)n(C)c2C)cc1 | -2.6% | -4.6 | 1.0% | 0.2% | -2.3 | 1.3%
O=C(O)c1ccc(-c2ccc3cc(C45CC6CC(CC(C6)C4)C5)c(O)cc3c2)cc1 | -29.8% | 28.4* | / | / | 44.6* | /
Cc1cc(C)nc(NC(=O)Nc2ccc3c(c2)OCO3)c1 | 19.6% | 64.6* | -13.3% | -8.8% | 47.2* | -4.6%
COc1ccc(C(=O)NNC(=O)C(=O)/C=C(\O)c2ccc(C)cc2)cc1 | 3.9% | 7.2 | -8.5% | -5.2% | 8.2 | 1.8%
O=C(COC(=O)CNS(=O)(=O)c1ccc(F)c(F)c1F)NC1CC1 | / | / | -22.6% | -9.5% | / | /
SMILES | Giardia FBPA inh | Shiga toxin inh | RE007 growth inh | Tb PYK inh | CHX counter | LmPK inhibitor
O=C(Nc1ccc(F)cc1)c1ccccc1NC(=O)C1CCCCC1C(=O)O (configuration not stated) | / | / | -4.1% | -3.9% | / | /
Cc1ccc(CCNC(=O)CCSCc2ccccc2F)cc1 | / | / | / | -3.0% | / | /
Cc1ccc2nc(NC(=O)c3ccccc3F)sc2c1 | 0.0% | 82.6* | -2.1% | -1.6% | 38.7* | -6.9%
Cc1ccc(OCC(=O)Nc2ccncc2)c(C)c1 | 13.2% | 23.1 | 6.7% | -4.3% | 19.9* | 1.3%
O=C(Nc1ccncc1)Nc1ccc(Cl)cc1Cl | 8.8% | 20.9 | 1.4% | 0.7% | 7.4 | 1.7%
COc1cccc(NC(=O)C2CCCCC2)c1 | 0.0% | 44.0* | -0.8% | -0.7% | 28.7* | 6.1%
O=C1CC(c2ccc(F)cc2)Cc2nc(N3CCc4ccccc43)ncc21 (configuration not stated) | -2.8% | 22.0 | / | / | 2.9 | -3.0%
COc1ccc2nc(NC(=O)c3ccc(NC(=O)C4CCCO4)cc3)sc2c1 (configuration not stated) | 2.4% | 16.5 | 8.4% | -10.6% | 18.6* | 9.5%
Nc1nonc1-n1nnc(C(=O)N/N=C/c2ccccc2F)c1-c1cccs1 | -7.0% | 2.4 | -7.0% | -2.0% | -7.4 | -1.6%
COc1cccc(NC(=O)COC(=O)COc2ccccc2[N+](=O)[O-])c1 | -4.3% | -10.7 | / | -8.8% | -6.7 | 1.6%
Nc1nc(N)c(S(=O)(=O)c2ccccc2)c(Nc2ccc(F)cc2)n1 | / | / | / | -3.1% | / | /
CCCN(CCC)C(=O)[C@@H](CCC(=O)O)NC(=O)c1ccccc1 | 0.5%[21.7 µM] | / | / | 0.0% | / | /
O=C(CCNS(=O)(=O)c1cccs1)N1CCc2ccccc2C1 | -5.8% | 86.3* | 3.0% | -7.5% | 28.7* | -0.3%
Cc1ccc(/C(N)=N/OC(=O)c2ccc(F)cc2)cc1 | 2.3% | 91.4* | -28.5% | 6.0% | 48.8* | -1.5%
CC(C)C[C@@H](CC(=O)N[C@@H](CCCN)CC(=O)N[C@@H]1CCCC[C@H]1C(=O)N[C@H](CC(=O)N[C@@H](CCC(=O)O)CC(=O)O)CC(C)C)NC(=O)[C@@H]1CNCC[C@H]1N | -21.9% | / | / | / | / | /
CN(C)CCN[C@H]1CCC2C3CC=C4C[C@@H](O)CC[C@]4(C)C3CC[C@@]21C (some centres not stated) | / | / | -10.9% | 1.9% | / | /
CCOC(=O)/C=c1\s/c(=C\c2sccc2C)c(=O)n1CC(=O)NCc1ccc(C)cc1 | 7.8% | -6.3 | / | / | -1.7 | -0.5%
COCCN(C(=O)COC(=O)/C=C/c1ccc2ccccc2n1)c1c(N)n(Cc2ccccc2)c(=O)[nH]c1=O | 8.9% | 36.4 | -15.8% | 2.6% | 11.0* | 4.2%
Cc1ccsc1/C=N/NC(=O)c1ccc(Cn2cc(Br)cn2)o1 | 1.8% | 36.6 | -8.1% | 1.2% | 13.0 | 1.7%
CC1CN(CCCOc2ccccc2[N+](=O)[O-])CC(C)O1 (configuration not stated) | ? | 4.5 | -8.3% | 5.5% | 3.5 | 0.0%
Cc1cc2ncn(CCOc3ccccc3)c2cc1C | 0.2% | 102.0* | -17.1% | 10.5% | 50.8* | -4.4%
COc1ccc(OCc2cc(C(=O)N3CCCN(C(C)=O)CC3)no2)c(Cl)c1 | / | 42.7* | -1.3% | -0.1% | 32.0* | 7.9%
CC(=O)c1c(C)[nH]c(C(=O)NCCc2ccccc2)c1C | 9.0% | 104.2* | 1.2% | 2.8% | 36.4* | 2.4%
O=C(CC1COc2ccccc2O1)NCc1ccccc1 (configuration not stated) | 2.0% | 10.8 | 3.4% | -2.3% | -2.3 | 2.3%
Cc1nc2ccccc2cc1OCc1ccc(Cl)cc1 | 8.7% | 101.1* | -17.8% | -12.2% | 54.0* | -3.1%
